Some test systems named below: T-47D breast; BT-549 breast; MDA-MB-435 melanoma; SW-620 colon; MCF7 breast; HCT-116 colon; HCC-2998 colon; KM12 colon.
What all share (assay): NCI-60 one-dose screen, 48 h (100 = growth as untreated, 0 = no growth, -100 = all killed)
Settings in all cases: 10 µM unless noted

Compounds without any hit were thinned out: in the full panel of roughly 83,000, 20% have a hit.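 Compound tested at a single concentration for 48 hours in 96-well plates; a percent growth value below 10 was scored as active.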 A number with no mark means an inactive call. Active and inactive are the calls of the source.

This note sets out measurements from PubChem BioAssay (NCI).

Turning to `CN(c1ccccc1)c1ccc2c(c1)OCCC21CC1Nc1cnccc1C(=O)O` (stereo not given), the growth was 72.6% in the assay on T-47D breast; 64.8% in the assay with BT-549 breast; 82.6% in the assay with MDA-MB-435 melanoma; 80.2% in the assay with SW-620 colon; 65.8% in the assay on MCF7 breast; 33% in the assay on HCT-116 colon. Also, the growth in the assay on HCC-2998 colon is 68.2%; in the assay on KM12 colon, 64.2%.

For the molecule `O=C(Nc1ccc(-n2cc(-c3ccncc3)c(-c3ccc(Cl)c(O)c3)n2)cc1)N1CCOCC1`, the growth in the assay with T-47D breast is 83.9%; in the assay with BT-549 breast it was 100%; in the assay with MDA-MB-435 melanoma, 104%; in the assay with SW-620 colon, 113%; in the assay with MCF7 breast, 101%; with HCT-116 colon it was 94.8%. Also, the growth is 109% with HCC-2998 colon and 100% with KM12 colon.

Consider `C=CCSc1nc2ccccc2cc1/C=N/O`, for which the growth was 67.6% in the assay with T-47D breast; 85.6% with BT-549 breast; 95.1% in the assay with MDA-MB-435 melanoma; 87% in the assay with SW-620 colon; 78% in the assay with MCF7 breast; 78.8% in the assay on HCT-116 colon. The results for the growth in the assay with HCC-2998 colon and in the assay with KM12 colon were 93.9% and 89.5%, respectively.

With `N#Cc1c(-c2ccccn2)[nH]c(=S)[nH]c1=O`, the growth was 94.4% in the assay with T-47D breast; 102% in the assay on BT-549 breast; 99.8% with MDA-MB-435 melanoma; 105% with SW-620 colon; 95.1% in the assay on MCF7 breast; 94.8% in the assay with HCT-116 colon. Further, the growth in the assay on HCC-2998 colon is 106%; in the assay with KM12 colon it was 102%.

For `CCc1ccccc1-n1c(-c2ccc(Cl)cc2)cc(-c2ccc(Cl)cc2)c(C#N)c1=O`, the growth with T-47D breast was 78.6%; with BT-549 breast, 93.7%; in the assay with MDA-MB-435 melanoma, 82.8%; with SW-620 colon, 88.9%; in the assay on MCF7 breast, 61.7%; with HCT-116 colon it was 69.8%. Further, the values for the growth in the assay on HCC-2998 colon and in the assay on KM12 colon were 101% and 82.9%, respectively.

On to `COc1ccc2c(c1)CCCN2c1c2ccccc2nc2ccccc12`, for which the growth in the assay with T-47D breast is 51.1%; with BT-549 breast, 7.21% (active); in the assay with MDA-MB-435 melanoma, -17.9% (active); in the assay with SW-620 colon, 24.7%; in the assay with MCF7 breast, 20.8%; in the assay on HCT-116 colon it was 6.8% (active). Further, the growth was -9.75% (active) with HCC-2998 colon and 5.15% (active) in the assay with KM12 colon.

With `C=CCNc1nc(NN2C(=O)c3cccc4cccc(c34)C2=O)nc(-n2cnc3ccccc32)n1`, the growth with T-47D breast was 54.8%; with BT-549 breast it was 82.5%; with MDA-MB-435 melanoma, 97.5%; with SW-620 colon, 90.6%; in the assay with MCF7 breast it was 55.1%; in the assay with HCT-116 colon, 79.8%. In addition, the growth in the assay on HCC-2998 colon was 91.8%; in the assay with KM12 colon, 18.6%.

`Cc1cc(NCCCCNc2ccnc3cc(Cl)ccc23)nc(Nc2ccc(C(=O)N3CCCCC3)cc2)n1`: the growth with T-47D breast was -23.5% (active); in the assay on BT-549 breast it was 92.9%; in the assay with MDA-MB-435 melanoma, -84.3% (active); in the assay on SW-620 colon, -70.2% (active); in the assay on MCF7 breast, -49.1% (active); with HCT-116 colon, -48.9% (active). The growth with HCC-2998 colon is -37.5% (active); in the assay on KM12 colon, 25.8%.

For the molecule `S=C(Cc1ccc2c(c1)CCCC2)N1CCOCC1`, the growth with T-47D breast is 80.2%; in the assay with BT-549 breast, 101%; in the assay on MDA-MB-435 melanoma, 101%; in the assay with SW-620 colon it was 114%; in the assay with MCF7 breast, 94.3%; in the assay on HCT-116 colon, 87.6%. Besides, the growth with HCC-2998 colon was 98%; in the assay on KM12 colon, 106%.

Turning to `COC(=O)[C@]12CC[C@@H](C)[C@H](C)[C@@H]1C1=CC[C@@H]3[C@@]4(C)C(C=O)=C[C@@](C)(COS(C)(=O)=O)[C@@H]4C(=O)C[C@@]3(C)[C@]1(C)CC2`, the growth is 33% in the assay on T-47D breast; 42.9% with BT-549 breast; 62.3% in the assay with MDA-MB-435 melanoma; 35.9% in the assay on SW-620 colon; 18.3% in the assay with MCF7 breast; 5.35% (active) in the assay with HCT-116 colon. Besides, the growth was 43.4% in the assay on HCC-2998 colon and 23.1% in the assay on KM12 colon.

Turning to `O=C(NCCc1ccc(O)c(O)c1)C12CC3CC(CC(C3)C1)C2`, the growth with T-47D breast was 93.1%; in the assay on BT-549 breast it was 92.7%; in the assay with MDA-MB-435 melanoma it was 107%; with SW-620 colon, 91%; in the assay with MCF7 breast, 89.4%; in the assay with HCT-116 colon it was 82.6%. The growth in the assay on HCC-2998 colon was 115%; in the assay with KM12 colon, 117%.

As to `COc1cc(C2CC(c3cc(OC)c(OCCCOc4ccc(-n5c(/C=C/c6ccccc6)nc6ccccc6c5=O)cc4)c(OC)c3)=NO2)cc(OC)c1OC` (stereo not given), the growth with T-47D breast was 108%; in the assay with BT-549 breast it was 118%; with MDA-MB-435 melanoma it was 110%; with SW-620 colon, 104%; in the assay with MCF7 breast, 97.4%; with HCT-116 colon it was 106%. Also, the growth in the assay on HCC-2998 colon was 105%; in the assay on KM12 colon it was 122%.

Consider `COc1ccccc1NC(=O)N/C(N)=N/c1nc2ccccc2s1`, for which the growth in the assay on T-47D breast was 52.2%; in the assay on BT-549 breast it was 50.8%; in the assay with MDA-MB-435 melanoma, -18.6% (active); with SW-620 colon it was 25.6%; in the assay on MCF7 breast it was 20.3%; in the assay on HCT-116 colon, 13.4%. The growth is 28.6% in the assay with HCC-2998 colon and 10.4% in the assay on KM12 colon.

As for `CC(C)(C)CC(C)(C)Nc1c(-c2ccncc2)nc2cnccn12`, the growth is 86.1% with T-47D breast; 98.6% in the assay on BT-549 breast; 99.2% in the assay on MDA-MB-435 melanoma; 106% with SW-620 colon; 96.5% with MCF7 breast; 90.1% in the assay on HCT-116 colon. Also, the growth with HCC-2998 colon was 116%; in the assay with KM12 colon it was 98.1%.

For the molecule `N=C(N)c1ccc(-c2ccc(-c3cncc4ccccc34)s2)s1`, the growth in the assay on T-47D breast was -58.3% (active); in the assay on BT-549 breast it was 36.9%; in the assay with MDA-MB-435 melanoma it was -91.2% (active); with SW-620 colon, -68.4% (active); in the assay on MCF7 breast, -68.7% (active); with HCT-116 colon, -84.4% (active). Also, the growth in the assay with HCC-2998 colon is -78.3% (active); in the assay on KM12 colon, -78.8% (active).
